The source of these data is PubChem BioAssay (NCATS).

The structures appear in SMILES notation. Records with an inconclusive call do not appear. Calls of active or inactive are those of the source. The call rests on the fitted dose curve; in most records, active means well fitted inhibition curve with a large enough effect; inconclusive means small, poorly fitted or top-dose-only effect; inactive means flat fitted curve, though single readings scatter.

For the assay, the system named is HACAT. As to the kind of experiment: qHTS assay to identify novel small-molecules to repurpose for Merkel cell carcinoma treatment (AID 1296009). Further: nearly all actives have a fitted effect of over 60% in size. The note with it: MCC and control cell lines, CellTiter-Glo viability, 72 h; at 44.8 µM (top of the series) unless noted. Summed up: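 CellTiter-Glo luminescence after 72 hr compound exposure at 37 degree celsius gave cell viability. Libraries NPC and MIPE were run as 8- and 11-point dose responses; RLUs normalized to DMSO (negative) and no-cell (cytotoxicity) controls.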
(In qHTS, concentration-response curves come from the screen itself.)
Turning to `CN1CCCCC1Cn1cc(C(=O)c2cc([N+](=O)[O-])ccc2I)c2ccccc21` (configuration not stated), the compound was classed as inactive.
With `CN(Cc1cccc(-c2ccncc2)c1)C(=O)Oc1ccc(-c2ccc(C(N)=O)cc2)cc1`, the call was inactive.
To `CN(C(=O)C(c1ccccc1)c1ccccc1)[C@H](CN1CC[C@H](O)C1)c1ccccc1` belongs “inactive”; to `Cc1ccc2c(c1)[C@H]1CN(C)CC[C@H]1N2C(=O)CSc1nnnn1-c1ccc(Cl)cc1`, “inactive”.
For `CCCN(CCC)[C@@H]1CCc2ccc3[nH]c(C#N)cc3c2C1`, the result was inactive.
As to `CC(=O)OC[C@]12[C@H](OC(C)=O)C(=O)[C@@H]3[C@@H](O)[C@@]14O[C@@]3(C)COC(=O)c1cccnc1[C@@H](C)[C@H](C)C(=O)O[C@@H]([C@H](OC(C)=O)[C@@H]2OC(C)=O)[C@]4(C)O`, the outcome is “inactive [at 17.4 µM]”.
To `COc1ccc2c(c1)c(CCN(C)C)cn2S(=O)(=O)c1ccccc1` belongs “inactive”.
